Assay results as given in the supplement of paper PMC11732987, “Enantioselective OTUD7B fragment discovery through chemoproteomics screening and high-throughput optimisation” (Communications Chemistry, 2025).

Assays:
Experiment in all cases: log2 ratio of Biotin-Ahx-Ub-VS probe labelling (fragment/DMSO); higher = less target engagement (more negative = stronger competition), active = hit call of the paper (q ≤ 0.05, log2 ratio ≤ -1)
Settings in all cases: compound concentration: 200 uM; treatment time: 3 h
[1] = target: T1, USP19 (UniProt O94966)
T1 sequence (whole entry): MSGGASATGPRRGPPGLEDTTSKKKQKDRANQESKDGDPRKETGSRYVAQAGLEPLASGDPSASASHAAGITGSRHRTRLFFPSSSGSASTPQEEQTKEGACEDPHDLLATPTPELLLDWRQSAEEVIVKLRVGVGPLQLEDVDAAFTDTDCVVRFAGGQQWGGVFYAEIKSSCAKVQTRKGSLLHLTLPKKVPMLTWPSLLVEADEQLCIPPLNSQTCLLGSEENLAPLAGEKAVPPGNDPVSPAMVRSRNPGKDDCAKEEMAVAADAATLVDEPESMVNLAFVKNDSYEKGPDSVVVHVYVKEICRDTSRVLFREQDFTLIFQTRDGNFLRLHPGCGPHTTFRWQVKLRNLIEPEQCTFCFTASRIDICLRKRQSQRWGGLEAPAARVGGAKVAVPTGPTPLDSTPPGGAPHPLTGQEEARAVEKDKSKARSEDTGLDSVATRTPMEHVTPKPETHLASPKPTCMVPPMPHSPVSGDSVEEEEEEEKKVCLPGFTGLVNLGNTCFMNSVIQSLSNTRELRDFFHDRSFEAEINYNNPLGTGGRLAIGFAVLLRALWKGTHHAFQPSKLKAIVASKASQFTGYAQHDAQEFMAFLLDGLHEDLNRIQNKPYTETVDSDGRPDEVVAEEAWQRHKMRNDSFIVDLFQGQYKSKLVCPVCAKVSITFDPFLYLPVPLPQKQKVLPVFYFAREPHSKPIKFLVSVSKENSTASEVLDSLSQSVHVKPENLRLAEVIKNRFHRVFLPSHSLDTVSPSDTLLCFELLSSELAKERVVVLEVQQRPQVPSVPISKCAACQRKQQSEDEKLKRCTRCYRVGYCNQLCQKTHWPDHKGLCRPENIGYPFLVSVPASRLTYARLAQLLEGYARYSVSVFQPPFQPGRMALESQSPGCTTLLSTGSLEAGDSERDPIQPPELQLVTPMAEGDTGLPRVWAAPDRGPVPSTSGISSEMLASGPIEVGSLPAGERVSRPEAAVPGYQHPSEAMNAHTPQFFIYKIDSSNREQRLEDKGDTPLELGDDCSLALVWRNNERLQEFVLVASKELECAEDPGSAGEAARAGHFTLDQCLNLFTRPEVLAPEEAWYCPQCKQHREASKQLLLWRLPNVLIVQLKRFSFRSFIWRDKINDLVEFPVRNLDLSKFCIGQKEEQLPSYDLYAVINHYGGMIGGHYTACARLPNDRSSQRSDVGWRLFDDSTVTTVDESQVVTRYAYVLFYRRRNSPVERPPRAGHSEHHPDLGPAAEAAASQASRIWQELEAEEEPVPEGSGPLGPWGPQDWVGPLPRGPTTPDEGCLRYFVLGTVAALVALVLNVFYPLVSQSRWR
How it was run: (§1)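 Average log2 ratios of fragment over vehicle were obtained by unpaired t-test from global-median-normalised Spectronaut label-free quantities. Proteins with ≥2 unique peptides were included. HEK293T lysate (495 µg per sample) was treated in triplicate with fragment at 200 µM or vehicle for 3 h, then with Biotin-Ahx-Ub-VS at 0.5 µM final for 1 h, and labelled DUBs were NeutrAvidin-enriched and run by diaPASEF LC-MS/MS.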

[2] = target: T2, USP22 (UniProt Q9UPT9)
T2 sequence (whole entry): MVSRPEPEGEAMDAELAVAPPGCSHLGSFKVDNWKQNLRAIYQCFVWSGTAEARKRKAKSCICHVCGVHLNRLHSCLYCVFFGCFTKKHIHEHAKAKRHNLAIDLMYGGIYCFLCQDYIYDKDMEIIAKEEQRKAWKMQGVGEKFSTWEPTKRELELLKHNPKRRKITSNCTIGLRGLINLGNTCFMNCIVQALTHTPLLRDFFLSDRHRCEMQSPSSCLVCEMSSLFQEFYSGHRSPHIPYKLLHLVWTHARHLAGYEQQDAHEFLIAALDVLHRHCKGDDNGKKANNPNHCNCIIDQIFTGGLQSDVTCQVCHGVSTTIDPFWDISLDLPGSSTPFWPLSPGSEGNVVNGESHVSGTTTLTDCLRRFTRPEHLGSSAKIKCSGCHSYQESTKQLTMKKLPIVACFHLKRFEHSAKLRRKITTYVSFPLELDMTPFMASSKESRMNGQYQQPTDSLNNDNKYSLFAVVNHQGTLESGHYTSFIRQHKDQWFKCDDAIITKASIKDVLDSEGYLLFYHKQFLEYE
How it was run: as §1

[3] = target: USP24 (UniProt Q9UPU5)
USP24, sequence (Q9UPU5 whole entry): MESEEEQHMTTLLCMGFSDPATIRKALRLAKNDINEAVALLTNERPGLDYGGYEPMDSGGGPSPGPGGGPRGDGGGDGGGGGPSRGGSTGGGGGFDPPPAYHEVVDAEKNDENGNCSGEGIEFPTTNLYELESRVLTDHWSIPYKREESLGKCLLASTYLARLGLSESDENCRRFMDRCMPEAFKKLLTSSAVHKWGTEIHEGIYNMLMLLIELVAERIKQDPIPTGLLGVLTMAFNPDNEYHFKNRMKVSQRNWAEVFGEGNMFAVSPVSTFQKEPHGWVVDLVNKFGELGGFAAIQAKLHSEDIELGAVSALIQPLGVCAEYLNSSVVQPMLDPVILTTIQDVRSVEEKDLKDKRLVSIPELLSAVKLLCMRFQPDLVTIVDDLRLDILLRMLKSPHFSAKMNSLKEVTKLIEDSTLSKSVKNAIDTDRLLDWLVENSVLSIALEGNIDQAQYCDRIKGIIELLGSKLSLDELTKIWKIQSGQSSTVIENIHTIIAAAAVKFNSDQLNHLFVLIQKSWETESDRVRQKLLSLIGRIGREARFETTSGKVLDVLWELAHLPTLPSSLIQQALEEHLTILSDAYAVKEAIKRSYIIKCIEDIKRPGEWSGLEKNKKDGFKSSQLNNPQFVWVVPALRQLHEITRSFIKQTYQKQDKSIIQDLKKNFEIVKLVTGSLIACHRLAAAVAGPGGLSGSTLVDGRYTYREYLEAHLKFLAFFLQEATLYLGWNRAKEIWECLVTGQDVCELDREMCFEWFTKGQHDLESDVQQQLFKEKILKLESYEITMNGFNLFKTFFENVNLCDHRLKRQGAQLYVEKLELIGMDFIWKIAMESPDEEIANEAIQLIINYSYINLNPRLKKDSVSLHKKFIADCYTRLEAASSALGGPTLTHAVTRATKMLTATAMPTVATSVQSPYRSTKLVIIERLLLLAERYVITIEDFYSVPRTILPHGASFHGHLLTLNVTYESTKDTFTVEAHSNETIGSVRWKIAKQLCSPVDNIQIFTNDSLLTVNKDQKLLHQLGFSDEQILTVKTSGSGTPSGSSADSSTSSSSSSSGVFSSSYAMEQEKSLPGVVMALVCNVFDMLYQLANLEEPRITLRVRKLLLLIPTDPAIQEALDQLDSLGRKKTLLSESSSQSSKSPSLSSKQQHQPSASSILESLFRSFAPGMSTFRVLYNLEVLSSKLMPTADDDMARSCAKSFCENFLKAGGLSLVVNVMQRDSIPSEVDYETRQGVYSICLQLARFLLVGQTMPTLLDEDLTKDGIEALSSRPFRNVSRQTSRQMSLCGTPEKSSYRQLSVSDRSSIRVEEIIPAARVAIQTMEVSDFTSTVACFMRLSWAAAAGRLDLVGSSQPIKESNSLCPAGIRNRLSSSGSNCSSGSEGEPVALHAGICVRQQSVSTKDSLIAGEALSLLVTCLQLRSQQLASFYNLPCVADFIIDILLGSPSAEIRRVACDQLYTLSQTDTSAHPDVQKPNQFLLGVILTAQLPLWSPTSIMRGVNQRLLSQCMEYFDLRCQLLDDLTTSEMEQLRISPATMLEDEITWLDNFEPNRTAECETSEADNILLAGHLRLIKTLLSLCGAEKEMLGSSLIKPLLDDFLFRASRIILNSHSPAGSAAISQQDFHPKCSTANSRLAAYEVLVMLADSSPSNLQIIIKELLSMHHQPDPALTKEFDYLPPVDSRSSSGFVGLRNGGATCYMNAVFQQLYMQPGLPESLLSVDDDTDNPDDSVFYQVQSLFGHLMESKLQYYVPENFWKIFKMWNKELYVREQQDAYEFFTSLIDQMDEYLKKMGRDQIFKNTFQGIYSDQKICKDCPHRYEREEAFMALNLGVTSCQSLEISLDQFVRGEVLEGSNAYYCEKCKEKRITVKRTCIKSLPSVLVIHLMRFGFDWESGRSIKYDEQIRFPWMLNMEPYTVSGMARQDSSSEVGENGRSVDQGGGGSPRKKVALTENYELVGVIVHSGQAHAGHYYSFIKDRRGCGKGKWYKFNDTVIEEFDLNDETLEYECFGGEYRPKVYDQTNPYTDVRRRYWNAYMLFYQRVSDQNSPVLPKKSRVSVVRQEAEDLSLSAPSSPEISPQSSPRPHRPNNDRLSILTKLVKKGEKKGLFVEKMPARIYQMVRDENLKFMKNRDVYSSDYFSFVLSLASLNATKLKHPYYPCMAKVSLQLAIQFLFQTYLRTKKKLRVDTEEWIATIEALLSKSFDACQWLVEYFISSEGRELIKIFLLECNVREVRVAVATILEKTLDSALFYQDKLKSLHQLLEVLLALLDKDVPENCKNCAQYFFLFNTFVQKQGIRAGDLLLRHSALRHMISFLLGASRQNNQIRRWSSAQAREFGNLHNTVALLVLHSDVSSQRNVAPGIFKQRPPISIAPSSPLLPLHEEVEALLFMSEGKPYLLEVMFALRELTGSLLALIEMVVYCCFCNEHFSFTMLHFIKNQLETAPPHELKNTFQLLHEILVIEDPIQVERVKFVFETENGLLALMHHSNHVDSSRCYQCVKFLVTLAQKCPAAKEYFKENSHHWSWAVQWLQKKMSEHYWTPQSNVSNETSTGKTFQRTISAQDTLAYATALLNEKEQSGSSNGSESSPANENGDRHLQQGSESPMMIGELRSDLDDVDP
How it was run: as §1

[4] = target: T3, USP25 (UniProt Q9UHP3)
T3 sequence (whole entry): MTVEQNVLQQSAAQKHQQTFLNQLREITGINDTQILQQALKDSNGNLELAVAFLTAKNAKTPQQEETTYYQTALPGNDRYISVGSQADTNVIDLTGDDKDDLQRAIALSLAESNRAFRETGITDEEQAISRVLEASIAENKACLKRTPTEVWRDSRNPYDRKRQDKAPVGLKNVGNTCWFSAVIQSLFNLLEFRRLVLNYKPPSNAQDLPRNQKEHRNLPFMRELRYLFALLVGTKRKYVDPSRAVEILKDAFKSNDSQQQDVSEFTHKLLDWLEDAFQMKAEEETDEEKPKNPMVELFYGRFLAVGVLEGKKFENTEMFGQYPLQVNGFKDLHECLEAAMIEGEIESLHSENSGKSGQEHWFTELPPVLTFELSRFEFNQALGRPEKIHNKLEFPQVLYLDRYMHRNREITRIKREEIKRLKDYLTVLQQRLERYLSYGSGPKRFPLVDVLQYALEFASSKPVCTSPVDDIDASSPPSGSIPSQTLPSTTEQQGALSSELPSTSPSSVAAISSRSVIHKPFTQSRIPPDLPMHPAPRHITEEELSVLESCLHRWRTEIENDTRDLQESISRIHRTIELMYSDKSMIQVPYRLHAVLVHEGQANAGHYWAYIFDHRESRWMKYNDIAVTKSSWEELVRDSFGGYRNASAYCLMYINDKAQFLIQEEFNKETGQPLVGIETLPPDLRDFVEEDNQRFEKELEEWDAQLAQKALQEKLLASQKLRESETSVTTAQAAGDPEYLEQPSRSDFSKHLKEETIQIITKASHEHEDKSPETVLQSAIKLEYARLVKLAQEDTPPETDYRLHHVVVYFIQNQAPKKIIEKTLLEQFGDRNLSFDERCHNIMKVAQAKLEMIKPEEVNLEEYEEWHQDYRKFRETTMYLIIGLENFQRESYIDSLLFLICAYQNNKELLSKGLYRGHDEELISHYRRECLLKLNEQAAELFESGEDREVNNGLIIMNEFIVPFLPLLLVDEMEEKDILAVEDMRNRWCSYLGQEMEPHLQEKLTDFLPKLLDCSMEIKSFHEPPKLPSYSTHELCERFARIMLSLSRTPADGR
How it was run: as §1

[5] = target: T4, USP28 (UniProt Q96RU2)
T4 sequence (whole entry): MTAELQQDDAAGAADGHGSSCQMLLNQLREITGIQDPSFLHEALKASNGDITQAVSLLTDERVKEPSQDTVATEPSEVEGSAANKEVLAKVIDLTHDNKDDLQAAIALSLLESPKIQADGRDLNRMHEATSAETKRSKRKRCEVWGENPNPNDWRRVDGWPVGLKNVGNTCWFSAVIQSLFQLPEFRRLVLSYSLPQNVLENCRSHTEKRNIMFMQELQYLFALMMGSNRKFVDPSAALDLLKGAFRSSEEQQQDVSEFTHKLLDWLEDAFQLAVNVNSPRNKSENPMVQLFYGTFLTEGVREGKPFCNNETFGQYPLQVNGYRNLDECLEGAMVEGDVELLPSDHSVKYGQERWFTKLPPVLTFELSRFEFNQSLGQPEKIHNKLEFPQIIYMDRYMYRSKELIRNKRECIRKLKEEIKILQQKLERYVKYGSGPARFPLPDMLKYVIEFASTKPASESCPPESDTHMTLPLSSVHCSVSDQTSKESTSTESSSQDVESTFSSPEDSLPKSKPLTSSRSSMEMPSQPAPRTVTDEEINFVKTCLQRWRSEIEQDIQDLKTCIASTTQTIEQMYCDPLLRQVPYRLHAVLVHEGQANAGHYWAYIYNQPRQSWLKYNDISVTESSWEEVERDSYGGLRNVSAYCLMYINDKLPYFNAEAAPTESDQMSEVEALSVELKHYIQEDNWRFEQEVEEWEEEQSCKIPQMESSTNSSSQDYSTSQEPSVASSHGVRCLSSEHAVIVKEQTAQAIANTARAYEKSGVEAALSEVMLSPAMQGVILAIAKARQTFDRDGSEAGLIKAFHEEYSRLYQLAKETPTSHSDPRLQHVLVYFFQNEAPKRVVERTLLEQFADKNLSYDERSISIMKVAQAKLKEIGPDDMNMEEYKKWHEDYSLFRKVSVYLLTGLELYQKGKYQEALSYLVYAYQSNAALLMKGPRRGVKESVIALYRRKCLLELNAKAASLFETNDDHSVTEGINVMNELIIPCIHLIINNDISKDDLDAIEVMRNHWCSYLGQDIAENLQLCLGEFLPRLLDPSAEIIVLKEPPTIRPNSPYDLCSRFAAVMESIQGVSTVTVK
How it was run: as §1

Measured: log2 ratio of Biotin-Ahx-Ub-VS probe labelling

CCN(C(=O)CCl)C1CCS(=O)(=O)C1 (stereo not given)
inactive: [1] 0.00457 | [2] -0.0368 | [3] 0.0946 | [4] -0.0672 | [5] -0.106
